From PubChem BioAssay

Experiments:
[1] = system: Human papillomavirus type 1a protein E7 (residues 44-93); test: HPV1a E7 fragment binders on microarrays, primary screen, biochemical, small-molecule microarray, residues 44-93, 635 nm fluorescence (AID 1108); conditions: small-molecule microarray binding, fluorescence 635 nm; higher = more signal;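 note: E7 fragment applied at 1 µg/mL in TBST for 1 h at 4 C; score combines spot fluorescence with its signal to noise ratio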
[2] = modulators of HCV replicon luciferase signal, primary screen, HCV replication inhibitor project, Huh7 cells, luciferase reporter (AID 1109); conditions: 48 h, higher = more signal;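 note: huh7 hepatoma cells harbouring a luciferase neomycin HCV replicon reporter; luciferase luminescence as measure of HCV replicon replication; test concentration not given here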
[3] = target: Left-right determination factor 2 (Homo sapiens) (UniProt O00292); test: LEFTY2 binders on small-molecule microarrays, primary screen, biochemical, small-molecule microarray, 635 nm fluorescence scan (AID 1110); conditions: LEFTY2 binding, higher = more signal
Left-right determination factor 2 (Homo sapiens), sequence (O00292 whole entry, looked up): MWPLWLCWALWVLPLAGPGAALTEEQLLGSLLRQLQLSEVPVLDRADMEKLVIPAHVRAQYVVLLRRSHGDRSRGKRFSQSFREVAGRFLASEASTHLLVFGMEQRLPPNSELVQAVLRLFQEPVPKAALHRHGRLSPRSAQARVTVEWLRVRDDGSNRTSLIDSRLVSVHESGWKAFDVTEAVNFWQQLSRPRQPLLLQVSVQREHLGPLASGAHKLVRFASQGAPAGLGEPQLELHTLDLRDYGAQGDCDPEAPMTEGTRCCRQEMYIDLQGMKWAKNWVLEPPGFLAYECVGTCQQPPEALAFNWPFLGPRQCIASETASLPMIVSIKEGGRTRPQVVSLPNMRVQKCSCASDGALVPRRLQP

[4] = target: Calmodulin-1 (Homo sapiens) (UniProt P0DP23); test: CALM1 binders on microarrays, EGTA buffer, profiling panel, biochemical, small-molecule microarray, Cy5-labelled CALM1 (AID 1111); conditions: Cy5-CALM1 binding fluorescence, higher = more signal;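 note: labelled calmodulin applied in Tris saline Tween buffer holding calcium plus EGTA and DTT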
[5] = target: Calmodulin-1 (Homo sapiens) (UniProt P0DP23); test: calcium-bound CALM1 binders on microarrays, profiling panel, artefact control for SMM control-protein annotation, biochemical, small-molecule microarray, Cy5-labelled CALM1, plus calcium (AID 1112); conditions: Cy5-CALM1 binding fluorescence, higher = more signal;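 note: score merges spot fluorescence with signal to noise from triplicate slides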
[6] = small-molecule microarray binders of probe aWnt5a, primary screen, biochemical, biotinylated probe, 635/667 nm fluorescence (AID 1113); conditions: higher = more signal;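 note: score merges 667 nm fluorescence intensity with signal-to-noise per printed feature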
[7] = small-molecule microarray binders of probe aShh, primary screen, biochemical, biotinylated probe, 635/667 nm fluorescence (AID 1114); conditions: higher = more signal;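 note: probe is biotin-labelled aShh protein from a stem cell growth factor screen; measures binding of labelled protein to compounds printed on the slide; score merges feature fluorescence at 667 nm with signal-to-noise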
[8] = small-molecule microarray binders of probe aNog, primary screen, biochemical, biotinylated probe, 635/667 nm fluorescence (AID 1115); conditions: higher = more signal;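 note: probe is biotinylated aNog protein used at 0.15 µg/mL for 1 h at 4 C; z-score combines 667 nm fluorescence of each spot with its signal to noise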
[9] = target: Torsin-1A-interacting protein 1 (Homo sapiens) (UniProt Q5JTV8); test: LAP1 binders from COS7 cell lysate, primary screen, small-molecule microarray, 635/667 nm fluorescence (AID 1116); conditions: COS7-hLAP1 lysate binding, 635 nm fluorescence, higher = more signal
Torsin-1A-interacting protein 1 (Homo sapiens), sequence (Q5JTV8 whole entry, looked up): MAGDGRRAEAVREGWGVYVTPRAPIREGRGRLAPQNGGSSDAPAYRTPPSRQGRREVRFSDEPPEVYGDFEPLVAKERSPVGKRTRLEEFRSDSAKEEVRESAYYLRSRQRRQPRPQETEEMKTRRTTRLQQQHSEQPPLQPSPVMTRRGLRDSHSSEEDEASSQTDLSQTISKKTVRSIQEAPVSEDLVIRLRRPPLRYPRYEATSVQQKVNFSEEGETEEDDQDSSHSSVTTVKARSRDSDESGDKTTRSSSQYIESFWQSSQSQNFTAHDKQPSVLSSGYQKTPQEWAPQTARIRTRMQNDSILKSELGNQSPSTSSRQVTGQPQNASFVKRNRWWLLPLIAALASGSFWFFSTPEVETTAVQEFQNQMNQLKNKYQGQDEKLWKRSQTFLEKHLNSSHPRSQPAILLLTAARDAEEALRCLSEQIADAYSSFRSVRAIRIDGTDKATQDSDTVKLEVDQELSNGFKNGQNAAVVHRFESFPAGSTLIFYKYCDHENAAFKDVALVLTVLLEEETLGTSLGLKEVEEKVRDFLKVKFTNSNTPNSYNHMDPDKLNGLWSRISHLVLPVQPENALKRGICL

[10] = target: Alpha-bungarotoxin (Bungarus multicinctus) (UniProt P60615); test: alpha-bungarotoxin binders on microarray, profiling panel, artefact control for SMM control protein annotation, biochemical, small-molecule microarray, Alexa647 label, 635/667 nm fluorescence (AID 1117); conditions: alpha-BTX-A647 binding fluorescence, higher = more signal
Alpha-bungarotoxin (Bungarus multicinctus), sequence (P60615 whole entry, looked up): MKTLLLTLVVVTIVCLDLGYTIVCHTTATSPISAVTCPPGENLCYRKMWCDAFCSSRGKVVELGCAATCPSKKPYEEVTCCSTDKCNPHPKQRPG

SMILES	composite z-score [1]	z-score [2]	composite z-score [3]	composite z-score [4]	composite z-score [5]	composite z-score [6]	composite z-score [7]	composite z-score [8]	composite z-score [9]	composite z-score [10]
C=CCC(OC(C)=O)[C@@H]1[C@@H](N(Cc2cccc3ccccc23)C(=O)Cc2ccc(F)cc2)c2cc(OCCCO)ccc2N1C(=O)Cc1ccc(OC)cc1 (stereo not given in full)	0.0243	-0.81	0.584	0.965	-0.652	-0.197	-0.0557	-0.122	-0.0854	-0.0482
C=CC[C@]1(C(=O)NCC(O)CO)N=C(c2ccc(OCCCO)cc2)O[C@H]1c1ccccc1N=[N+]=[N-] (stereo not given in full)	1.14	-0.0862	-0.571	1.64	0.479	0.106	1.09	1.68	2.75	-0.0575
CN(C)CCCCCCNC(=O)[C@@H]1C[C@@H]2C(=O)NCC(=O)N2[C@@H]1c1ccc(O)cc1	1.33	0.589	0.932	-1.53	-1.89	0.0785	0.46	-0.213	1.96	1.83
O=C1c2ccccc2[C@](Cc2ccccc2I)(C(=O)NC2CC2)[C@H](c2ccc(CO)cc2)N1Cc1ccccc1Cl	1.06	-1.4	-0.112	0.638	0.61	-0.0701	0.755	0.139	0.747	0.09
COc1ccccc1CN1C(=O)c2ccccc2[C@](Cc2ccccc2I)(C(=O)NCCN2CCOCC2)[C@@H]1c1ccc(CO)cc1	1.36	-2.96	1.01	0.688	-0.768	-0.0118	-0.144	-0.0746	0.488	1.19
O=C(Nc1cc(Br)ccc1C(=O)NCc1cccc(O)c1)c1ccccc1	0.27	-2.32	0.547	1.48	0.22	0.0297	-0.252	-0.75	0.888	1.36
COCCCNC(=O)[C@@]1(Cc2ccccc2)COC(c2ccc(OCCCO)cc2)=N1	0.952	-0.409	-1.08	0.525	0.361	0.199	0.289	-0.573	1.03	0.943
COC(=O)[C@@]1(Cc2ccc(OC)cc2)[C@H]2c3cc(C(=O)N4CCCC4)n(Cc4ccc(C)o4)c3C[C@H]2CN1C(=O)c1ccccc1	1.2	-3.68	-0.242	0.493	0.0918	0.457	0.444	-0.504	0.762	0.287
CCCCCCCCCCC(O)C1C=CC2C(=O)NC(=O)C2N1Nc1ccccn1 (stereo not given)	1.08	-2.64	-0.765	1.4	0.945	-0.0566	0.337	1.7	-0.0182	0.217
C#CCNS(=O)(=O)N(C)C	0.638	0.119	0.713	-0.157	-0.687	-0.096	0.0463	-0.168	0.0976	0.601
CCN(CC)c1ccc(N2CC=CC34O[C@@H]5/C=C\CCCOC(=O)C5[C@H]3C(=O)N(CCCCCCO)[C@@H]4C2=O)cc1 (stereo not given in full)	-0.117	0.444	-1.76	-1.18	-1.05	-0.139	0.147	-0.0439	1.26	-0.855
CCCCC(=C=CC[C@H](O)c1cccc(OCCO)c1)C[C@H](O)COCc1ccccc1	0.49	-1.88	-0.466	-0.59	-0.897	-0.148	-0.154	-0.397	-0.432	-0.283
C=C(C)[C@@H]1CC=C(C(O)C2C=CC3C(=O)N(C4CCCCC4)C(=O)C3N2Nc2ccc(OC)cc2)CC1 (stereo not given in full)	1.39	-1.19	0.3	1.5	0.417	-0.0738	-0.1	-0.368	0.477	1.3
CO[C@H]1O[C@H](CO)[C@@H](OC(=O)Nc2ccc(C(F)(F)F)cc2)[C@H](OC(=O)Nc2ccccc2)[C@H]1OC(=O)Nc1ccccc1	0.69	-3.84	0.513	1.99	0.168	0.133	0.342	1.18	0.825	2.69
CC(C)c1ccc(NN2C(C(O)c3ccccn3)C=CC3C(=O)N(c4ccccc4)C(=O)C32)cc1 (stereo not given)	1.51	-0.112	0.581	1.11	0.214	0.145	0.04	1.7	1.34	0.964
C=CCNC(=O)[C@@H]1[C@H]2C(=O)O[C@H](c3ccccc3)[C@H](c3ccccc3)N2[C@H](c2ccc(O)cc2)[C@@]12C(=O)Nc1ccc(C#CCCO)cc12	-0.379	-0.439	-0.144	-0.0464	0.0653	-0.0792	-0.484	-0.372	-0.275	-0.04
[N-]=[N+]=Nc1ccccc1[C@@H]1OC(c2ccc(OCCCO)cc2)=N[C@]1(CCS(=O)(=O)c1ccccc1)C(=O)NCc1ccccc1	1.41	0.0858	0.343	2.03	0.603	0.0338	0.0469	1.6	2.15	1.9

SMILES	composite z-score [1]	z-score [2]	composite z-score [3]	composite z-score [4]	composite z-score [5]	composite z-score [6]	composite z-score [7]	composite z-score [8]	composite z-score [9]	composite z-score [10]
COc1ccc([Si](C)(C)[C@@H]2[C@@H](CCO)O[C@]3(C(=O)N(Cc4ccccc4)c4ccc(N5C(=O)COc6ccccc65)cc43)[C@H]2C)cc1	1.23	-4.11	0.0529	0.953	0.838	-0.129	-0.0626	-0.194	0.462	0.31
CO[C@H]1O[C@H](CO)[C@@H](OC(=O)c2ccc(Br)cc2)[C@@H]2OC(=O)[C@H](Cc3cccc(Br)c3)C/C=C/C[C@@H](Cc3cccc(Br)c3)C(=O)O[C@@H]12	0.549	-2.15	0.985	0.622	0.0872	-0.113	0.317	-0.172	0.323	0.867
COc1ccccc1CN1C(=O)c2ccccc2[C@@]2(Cc3ccccc3N(C3CC3)C2=O)[C@@H]1c1ccc(CO)cc1	-0.447	-0.344	-0.921	0.117	-0.164	-0.131	0.0062	-0.422	-0.455	0.134
CC(C)C(CO)N1C(=O)[C@@H]2[C@H]3C(=O)OCC=C[C@H]3OC23C=CCN(CCN2CCOCC2)C(=O)[C@@H]13 (stereo not given in full)	-0.0831	-0.911	-0.0025	-0.229	-1.32	-0.176	-0.0709	-0.0719	-0.128	0.451
CC(C)C[C@@H]1NC(=O)[C@@]23C(=O)N[C@@H](Cc4ccccc4)C2[C@H](C)[C@@]2(C)O[C@H]2C3/C=C/C/C=C\CNC(=O)[C@@H]2CCCN2C1=O (stereo not given in full)	-0.282	-0.972	0.283	-0.749	-0.721	-0.124	-0.138	-0.219	-0.22	-0.442
CCOC(=O)C[C@H]1[C@H](OC(=O)Cc2ccc3c(c2)OCO3)[C@@H](NC(=O)c2ccccc2)c2cc(OCCCO)ccc2N1C(=O)c1ccccc1	0.487	-0.183	0.24	0.334	-0.469	-0.128	-0.221	-0.18	0.223	0.652
CCCC=C(CCC)[C@@H](NC(=O)Cc1ccccc1)c1ccc(C(=O)OC)cc1	1.08	-1.11	0.0461	1.22	0.499	0.748	2.15	1.79	-0.481	1.66
CC(C)[Si](C#C[Si](C(C)C)(C(C)C)C(C)C)(O[C@H](C)c1cn(Cc2cccc(Cl)c2)nn1)C(C)C	0.953	-0.266	0.499	1.01	0.506	-0.253	-0.243	-0.175	0.0392	1.03
COCCOC(=O)N1C(=O)[C@@]2(c3cc(C#CCNC(N)=O)ccc31)[C@H](c1ccc(OCCO)cc1)N1[C@H](c3ccccc3)[C@H](c3ccccc3)OC(=O)[C@H]1[C@@H]2C(=O)N1CCN(c2ncccn2)CC1	1.23	-0.0743	0.93	0.515	0.53	0.0657	-0.138	-0.0724	0.895	0.505
Cc1ccc(C(C)CC(O)C2C=CC3C(=O)N(Cc4ccccc4)C(=O)C3N2n2cnnc2)o1 (stereo not given)	1.22	0.236	-0.304	0.455	0.0454	0.688	0.765	2.12	0.342	0.279
CC(C)=CCCC(C)=CC(O)C1C=CC2C(=O)N(c3ccccc3)C(=O)C2N1Nc1ccc([N+](=O)[O-])cc1 (stereo not given)	1.42	-0.135	-0.183	1.78	0.512	-0.0194	0.0952	1.71	1.08	0.972
COCCOC(=O)N1C(=O)[C@@]2(c3cc(C#CCC(C(=O)OC)C(=O)OC)ccc31)[C@H](C(=O)N1CCCCCCC1)[C@H]1C(=O)O[C@H](c3ccccc3)[C@H](c3ccccc3)N1[C@@H]2c1ccc(O)cc1	1.37	-0.586	0.485	1.1	0.624	0.244	-0.0422	2.33	0.166	1.3
O=C1NC(=O)C2C1C=CC(C(O)c1ccc(-c3ccccc3)s1)N2Nc1ccccn1 (stereo not given)	-1.13	-0.684	0.18	0.0183	0.0403	0.0746	-0.0961	-0.0545	2.8	0.435
COCCCNC(=O)[C@@H]1c2ccccc2C(=O)N(Cc2cc(F)cc(C(F)(F)F)c2)[C@H]1c1ccc(CO)cc1	-1.6	-0.252	-1.36	-0.365	-0.167	-0.212	-0.153	-0.285	-1.13	-0.4
O=C1C2C=CC(C(O)c3cccc4ccccc34)N(Nc3ccccc3)C2C(=O)N1c1ccccc1 (stereo not given)	1.38	-1.29	0.321	0.972	-0.8	0.0725	0.424	1.05	0.759	2.06
Cc1ccccc1C(O)C1C=CC2C(=O)N(C)C(=O)C2N1Nc1ccc([N+](=O)[O-])cc1[N+](=O)[O-] (stereo not given)	1.45	0.265	0.0979	1.43	1.08	0.14	0.254	-0.235	1.24	1.36
COCCCNC(=O)[C@@]1(C)c2ccccc2C(=O)N(c2ccc(C)cn2)[C@H]1c1ccc(CO)cc1	-0.588	-0.0063	-0.877	-0.949	-1.12	-0.172	0.283	-0.911	1.69	-1.65
